According to PubChem BioAssay AID1159580 (chemical genetic matrix, 2015):
Screen size: about 5,500 compounds; about 2,000 (36%) were called active. Another 18% or so got no clear call; they are omitted. Cut-off read from the data, not from the text of the source: active = normalized growth mostly below about 0.91 (no sharp cut-off); inconclusive = no clear call, values can overlap the other calls; inactive = mostly above about 0.92. The list shows a part of the results.

Assay: chemical genetic growth profiling, strain panel (AID 1159580);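 note: tested at 20 µM; growth read once vehicle control cultures reached saturation at 30 °C; 1 = growth at the plate median or of vehicle wells; lower values mean less growth of the strain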
Conditions: S. cerevisiae deletion strains, growth OD
[1] = locus YAR019C, strain CDC15, active compounds read low
[2] = locus YBL105C, strain PKC1, active compounds read low
[3] = locus YBR135W, strain CKS1, active compounds read low
[4] = locus YBR136W, strain MEC1, active compounds read low
[5] = locus YBR160W, strain CDC28, active compounds read low
[6] = locus YDL017W, strain CDC7, active compounds read low
[7] = locus YDL028C, strain MPS1, active compounds read low
[8] = locus YDL101C, strain DUN1, active compounds read low
[9] = locus YDL108W, strain KIN28, active compounds read low
[10] = locus YDL132W, strain cdc53, active compounds read low
[11] = locus YDL214C, strain PRR2, active compounds read low
[12] = locus YDR052C, strain DBF4, active compounds read low
[13] = locus YDR054C, strain cdc34, active compounds read low
[14] = locus YDR226W, strain ADK1, active compounds read low
[15] = locus YDR477W, strain SNF1, active compounds read low
[16] = locus YER123W, strain YCK3, active compounds read low
[17] = locus YER133W, strain GLC7, active compounds read low
[18] = locus YFL009W, strain cdc4, active compounds read low
[19] = locus YFL029C, strain CAK1, active compounds read low
[20] = locus YFR003C, strain YPI1, active compounds read low
[21] = locus YFR019W, strain FAB1, active compounds read low
[22] = locus YFR028C, strain CDC14, active compounds read low
[23] = locus YGR040W, strain KSS1, active compounds read low
[24] = locus YGR052W, strain FMP48, active compounds read low
[25] = locus YGR092W, strain DBF2, active compounds read low
[26] = locus YHR030C, strain SLT2, active compounds read low
[27] = locus YHR079C, strain IRE1, active compounds read low
[28] = locus YHR082C, strain KSP1, active compounds read low
[29] = locus YHR205W, strain SCH9, active compounds read low
[30] = locus YIL147C, strain SLN1, active compounds read low
[31] = locus YJL095W, strain BCK1, active compounds read low
[32] = locus YJL128C, strain PBS2, active compounds read low
[33] = locus YJL157C, strain FAR1, active compounds read low
[34] = locus YJR016C, strain ILV3, active compounds read low
[35] = locus YJR066W, strain TOR1 (second series), active compounds read low
[36] = locus YJR066W, strain TOR1, active compounds read low
[37] = locus YKL048C, strain ELM1, active compounds read low
[38] = locus YKL067W, strain YNK1, active compounds read low
[39] = locus YKL101W, strain HSL1, active compounds read low
[40] = locus YKL193C, strain SDS22, active compounds read low
[41] = locus YKL203C, strain TOR2, active compounds read low
[42] = locus YLR113W, strain HOG1, active compounds read low
[43] = locus YLR133W, strain CKI1, active compounds read low
[44] = locus YLR403W, strain SFP1, active compounds read low
[45] = locus YML070W, strain DAK1, active compounds read low
[46] = locus YMR001C, strain CDC5, active compounds read low
[47] = locus YMR205C, strain PFK2 (second series), active compounds read low
[48] = locus YMR277W, strain FCP1, active compounds read low
[49] = locus YNL006W, strain LST8, active compounds read low
[50] = locus YNL020C, strain ARK1, active compounds read low
[51] = locus YNL161W, strain CBK1, active compounds read low
[52] = locus YNL183C, strain NPR1, active compounds read low
[53] = locus YNL207W, strain RIO2, active compounds read low
[54] = locus YNL222W, strain SSU72, active compounds read low
[55] = locus YNL307C, strain MCK1 (second series), active compounds read low
[56] = locus YOL078W, strain AVO1, active compounds read low
[57] = locus YOL136C, strain PFK27, active compounds read low
[58] = locus YOR061W, strain CKA2, active compounds read low
[59] = locus YOR119C, strain RIO1, active compounds read low
[60] = locus YOR231W, strain MKK1, active compounds read low
[61] = locus YOR329C, strain SCD5, active compounds read low
[62] = locus YPL031C, strain PHO85, active compounds read low
[63] = locus YPL153C, strain RAD53, active compounds read low
[64] = locus YPL204W, strain HRR25, active compounds read low
[65] = locus YPL209C, strain IPL1, active compounds read low
[66] = locus YPL256C, strain CLN2, active compounds read low
[67] = locus YPR025C, strain CCL1, active compounds read low
[68] = locus YPR106W, strain ISR1, active compounds read low
[69] = locus YPR111W, strain DBF20, active compounds read low
[70] = strain NNK1, active compounds read low
[71] = strain TSCII, active compounds read low

Measured: normalized growth

O=S(=O)(Nc1cccc(CCc2ccccn2)c1)c1cc(Cl)c(Cl)cc1Cl
inactive: [1] 0.982 | [2] 0.977 | [3] 0.985 | [4] 0.983 | [5] 0.966 | [6] 0.981 | [7] 0.987 | [8] 0.973 | [9] 0.983 | [10] 0.976 | [11] 0.967 | [12] 0.977 | [13] 0.979 | [14] 0.986 | [15] 0.988 | [16] 0.995 | [17] 1 | [18] 0.989 | [19] 0.976 | [20] 0.981 | [21] 0.987 | [22] 0.973 | [23] 0.98 | [24] 1.08 | [25] 1 | [26] 1.15 | [27] 1.01 | [28] 1.08 | [29] 0.963 | [30] 0.985 | [31] 1.02 | [32] 0.942 | [33] 0.98 | [34] 0.981 | [35] 0.963 | [36] 1.08 | [37] 0.97 | [38] 0.979 | [39] 0.959 | [40] 0.984 | [41] 1.05 | [42] 0.883 | [43] 0.965 | [44] 0.983 | [45] 0.95 | [46] 0.987 | [47] 0.971 | [48] 0.991 | [49] 0.992 | [50] 0.969 | [51] 0.978 | [52] 1.04 | [53] 0.985 | [54] 0.976 | [55] 0.961 | [56] 0.974 | [57] 0.952 | [58] 0.978 | [59] 1.06 | [60] 0.951 | [61] 0.983 | [62] 0.992 | [63] 0.965 | [64] 0.991 | [65] 0.976 | [66] 0.945 | [67] 0.984 | [68] 0.965 | [69] 0.955 | [70] 0.992 | [71] 0.978

O=S(=O)(Nc1cccc2nsnc12)c1cc(Cl)sc1Cl
inactive: [1] 0.948 | [2] 0.961 | [3] 0.957 | [4] 0.96 | [5] 0.962 | [6] 0.961 | [7] 0.961 | [8] 0.962 | [9] 0.961 | [10] 0.969 | [11] 0.956 | [12] 0.955 | [13] 0.95 | [14] 0.947 | [15] 0.983 | [16] 0.944 | [17] 0.938 | [18] 0.947 | [19] 0.952 | [20] 0.958 | [21] 0.938 | [22] 0.96 | [23] 0.971 | [24] 1.08 | [25] 0.87 | [26] 0.871 | [27] 0.905 | [28] 0.981 | [29] 0.933 | [30] 0.953 | [31] 0.904 | [32] 0.953 | [33] 0.967 | [34] 0.951 | [35] 0.95 | [36] 0.953 | [37] 0.916 | [38] 0.954 | [39] 0.955 | [40] 0.961 | [41] 1.02 | [42] 0.887 | [43] 0.96 | [44] 0.942 | [45] 0.947 | [46] 0.959 | [47] 0.962 | [48] 0.96 | [49] 0.959 | [50] 0.953 | [51] 0.962 | [52] 0.979 | [53] 0.957 | [54] 0.958 | [55] 0.933 | [56] 0.957 | [57] 0.94 | [58] 0.943 | [59] 1.09 | [60] 0.954 | [61] 0.961 | [62] 0.982 | [63] 0.994 | [64] 0.999 | [65] 0.96 | [66] 0.884 | [67] 0.956 | [68] 0.964 | [69] 0.947 | [70] 0.969 | [71] 0.953

O=S(=O)(Nc1cccc2cccnc12)c1cc(Cl)c(Cl)cc1Cl
inactive: [8] 1.02 | locus YDR150W, strain NUM1, active compounds read low 1.04 | locus YJR043C, strain POL32, active compounds read low 0.947 | locus YLR058C, strain SHM2 (second series), active compounds read low 0.951 | locus YNL322C, strain KRE1, active compounds read low 0.967 | locus YPR135W, strain CTF4, active compounds read low 0.807
active: locus YAL013W, strain DEP1, active compounds read low 0.773 | locus YBR229C, strain ROT2, active compounds read low 0.672 | locus YCL061C, strain MRC1, active compounds read low 0.804 | locus YEL061C, strain CIN8, active compounds read low 0.644 | locus YGR078C, strain PAC10, active compounds read low 0.855 | [26] 0.635 | locus YHR087W, strain rtc3, active compounds read low 0.517 | locus YJR075W, strain HOC1, active compounds read low 0.819 | locus YKL190W, strain CNB1, active compounds read low 0.652 | locus YLR039C, strain RIC1, active compounds read low 0.627 | locus YLR085C, strain ARP6, active compounds read low 0.583 | locus YLR262C, strain YPT6, active compounds read low 0.716 | locus YML094W, strain GIM5, active compounds read low 0.761 | locus YMR219W, strain ESC1, active compounds read low 0.863 | locus YMR263W, strain SAP30, active compounds read low 0.853 | locus YNL153C, strain GIM3, active compounds read low 0.845 | locus YNL298W, strain CLA4 (second series), active compounds read low 0.724 | locus YNR030W, strain Alg12, active compounds read low 0.773 | locus YOL006C, strain TOP1, active compounds read low 0.169 | locus YPL055C, strain LGE1, active compounds read low 0.635 | locus YPL241C, strain CIN2, active compounds read low 0.635
